Screens (PubChem)
Sampled rows, rich in hits. Any-hit rate of the full collection: about 21%.
Pf growth 96h = Primary qHTS for delayed death inhibitors of the malarial parasite plastid, 96 hour incubation. hit rate 6.9% among 320,000. P. falciparum luciferase reporter growth, 96 h. Potency, µM (series often up to 28.7 µM), for the others: top-dose activity change, negative = inhibition, hits mostly inhibitors. AID 504834, 2011; note: potency is the fitted concentration of half-maximal effect; % is set by controls: 0 for no effect and ±100 for the full control effect
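Parasite growth measured via integrated firefly luciferase reporter in P. falciparum. Infected erythrocytes at 2% hematocrit, 0.05% parasitemia final were treated 96 hours at 37 C under 5% CO2, and luminescence was read.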
Shiga toxin inh = A qHTS for Small Molecule Inhibitors of Shiga Toxin. Vero cells, Shiga toxin protein synthesis inhibition reporter. inhibition, % at 38.7 µM. hit rate 9.2% among 290,000; in the data active = inhibition mostly above about 28%, no sharp cut-off; inactive = mostly below about 43%; note: 0% is about no effect
Cycloheximide cs = Cycloheximide Counterscreen for Small Molecule Inhibitors of Shiga Toxin. max response, %. cell reporter, cycloheximide protein synthesis inhibition counterscreen. hit rate 12% among 300,000; in the data active = max response mostly above about 13%, no sharp cut-off; inactive = mostly below about 14%; note: read at 38.3 µM for the half of the compounds with a filed dose; 0% is about no effect
Pf growth 48h = Primary qHTS for delayed death inhibitors of the malarial parasite plastid, 48 hour incubation; P. falciparum luciferase growth in erythrocytes, 48 h; Potency, µM (highest dose often 28.7 µM), without a hit: top-dose activity change, negative = inhibition, actives largely listed as inhibitors; hit rate 5.9% among 310,000; note: potency is the fitted concentration of half-maximal effect; % is set by controls: 0 for no effect and ±100 for the full control effect
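Erythrocytes infected with P. falciparum carrying an integrated firefly luciferase reporter (2% hematocrit, 0.1% parasitemia final) were exposed to compounds in RPMI 1640 with 0.5% Albumax at 37 C, 5% CO2. Growth inhibition was scored as reduced luminescence.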
NS1 function inh = qHTS Assay for Inhibitors of Influenza NS1 Protein Function. Potency, µM (series often up to 46.1 µM), for the others: top-dose activity, positive = more growth. hit rate 0.4% among 270,000; calls by dose curve; note: potency is the fitted concentration of half-maximal effect; actives are rising curves; nearly all actives have a fitted effect of over 50% in size
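OD600 was taken as the measure of yeast growth restored by compound in an NS1-expressing S. cerevisiae strain. Cells had been washed out of glucose medium and diluted 1:100 into galactose -URA medium, pH 6.0.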
Sm TGR block = qHTS Assay for the Inhibitors of Schistosoma Mansoni Peroxiredoxins | purified TGR, DTNB reduction, TNB absorbance 405 nm | Potency, µM (titrated, usually from 114 µM), without a hit: at the highest dose activity change, negative = inhibition, hits mostly inhibitors | hit rate 3% among 360,000 | AID 485364, 2010; note: potency is the fitted concentration of half-maximal effect; % is set by controls: 0 for no effect and ±100 for the full control effect; nearly all actives have a fitted effect of over 60% in size
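Kinetic colorimetric format: TGR-catalysed, NADPH-driven DTNB reduction monitored via TNB absorbance. Enzyme dispensed at 20 nM; compound exposure 15 min at room temperature before reaction start.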
The depositor's hits bear a star; u = inconclusive; x = not tested or not shown. Unless noted, calls come from the whole dose curve; as a rule, active = well fitted curve in the direction sought with a large enough effect; inconclusive = small, poorly fitted or top-dose-only effect, or another doubt; inactive = no such curve, though single readings can be large; an effect the other way counts as inactive or inconclusive.

SMILES | Pf growth 96h | Shiga toxin inh | Cycloheximide cs | Pf growth 48h | NS1 function inh | Sm TGR block
COc1ccc(CCC(=O)OCC(=O)N2CCN(S(=O)(=O)c3ccc(C)cc3C)CC2)cc1 | -3% | x | x | -6% | x | -1%
Cc1ccc(C(=O)CNc2ccccc2)cc1 | 45% | 47* | 34* | 33% | -47% | 2%
O=C(C(=O)N1CCN(c2ccccc2)CC1)c1cn(CC(=O)N2CCCCCC2)c2ccccc12 | u | 7 | -3 | 9.3µM* | u | -4%
COc1ccc(OCCC(=O)Nc2cc(C)on2)cc1 | x | -1 | -4 | -7% | -4% | 40µM*
O=C(/C=C/c1ccccc1Cl)NC(=S)Nc1ccccc1C(=O)NC1CCCCC1 | 73% | 27 | 0 | 59% | -1% | -17%
Cc1ccc(C2N=C(N)Nc3nc(=O)c4ccccc4n32)cc1 (configuration not stated) | 9.3µM* | 19 | 11 | u | u | 0%
CC(C)=CC(=O)OCC(=O)Nc1ccc(Cl)cc1 | 187% | 41* | 24* | 55% | -12% | -5%
O=C(O)Cc1cccc(OCCCN(Cc2cccc(C(F)(F)F)c2Cl)CC(c2ccccc2)c2ccccc2)c1 | x | 10 | 0 | x | x | x
Fc1ccc(Cn2nnnc2C(c2ccc(Cl)cc2)N2CCSCC2)cc1 (configuration not stated) | 23% | -3 | -2 | u | -1% | 5%
O=C(CN1CCN(S(=O)(=O)c2cccs2)CC1)NCC1CCCCC1 | u | x | x | u | x | -4%
COc1ccc(OCCC(=O)OCC(=O)NCc2ccco2)cc1 | -8% | 43 | 9 | 41% | 20% | 50µM*
C#CCOCCOCCOCCNc1nc(N2CCN(C(=O)CCCCCCCCCCNC(=O)[C@H](CCCCN)n3cc(CCO)nn3)CC2)nc(N2CCN(C(=O)CCCCCCCCCCNC(=O)[C@H](CCCCN)n3cc(C[C@@H](C)CC)nn3)CC2)n1 | u | x | x | 7.4µM* | x | 50µM*
CCNC(=O)Nc1nc2ccccc2s1 | 296% | 60* | 44* | 184% | x | 0%
COc1cccc(C(C[N+](=O)[O-])c2c(C)[nH]n(-c3ccccc3)c2=O)c1 (configuration not stated) | 1% | 20 | -2 | 8% | -110% | 35µM*
Cc1cc2nc3n(c2cc1C)CC1CC(C(=O)NCc2cccc(C(F)(F)F)c2)N(C)C31 (configuration not stated) | u | -3 | -4 | u | 3% | -1%
Cc1ccc(S(=O)(=O)N2CCOCC2)cc1C(=O)NCc1ccccc1CN1CCCC1 | u | x | x | -25% | x | -14%
COc1ccccc1N1CCN(C(=O)C2CCN(S(=O)(=O)c3ccc4c(c3)CC(C)N4C(C)=O)CC2)CC1 (configuration not stated) | 17% | 6 | 2 | 12µM* | -12% | 1%
COc1ccccc1NC(=S)NC(NC(=O)CC(C)C)C(Cl)(Cl)Cl (configuration not stated) | u | -7 | 7 | 15µM* | 0% | 1%
COc1cc(/C=C2\CCCc3c2nc2ccccc2c3C(=O)O)cc(OC)c1O | 4% | -2 | -2 | -2% | 0% | 20µM*
Cc1nc(NC(=S)Nc2ccccc2)sc1C | 53% | 127* | 43* | 199% | x | u
COCCCNC(=S)NNC(=O)c1csc(C)n1 | u | -3 | 1 | 11% | 4% | 11%
C#CCOCCOCCOCCNc1nc(N2CCN(C(=O)[C@H](CCC(=O)O)n3cc(C(N)CC(C)C)nn3)CC2)nc(N2CCN(C(=O)[C@H](Cc3cc4ccccc4[nH]3)n3cc(C(N)[C@H](C)CC)nn3)CC2)n1 (some centres not stated) | 10% | -11 | -2 | 5% | 7% | u
CSCC(=O)N1CCCC(CNC(=O)c2ccc(-c3ccccc3)cc2)C1 (configuration not stated) | 21% | 22 | 12* | u | -4% | -12%
Cc1cc(C)cc(C(=O)NC(CC(N)=O)c2ccc(NCCN3CCCC3)c([N+](=O)[O-])c2)c1 (configuration not stated) | -14% | -5 | 1 | 10% | 2% | -1%
CCOC(=O)c1ccc(NC(=O)c2cccc(S(=O)(=O)N3CCN(C(C)=O)CC3)c2)cc1 | 9.3µM* | 3 | -3 | u | -1% | 4%
SMILES | Pf growth 96h | Shiga toxin inh | Cycloheximide cs | Pf growth 48h | NS1 function inh | Sm TGR block
COC(=O)C1=C(c2cccc(OCc3ccccc3)c2)C[C@@H]2CC[C@H]1N2C(=O)NCCN1CCOCC1 | 5.2µM* | x | x | u | x | 3%
C(=Nc1ccc2c(c1)Cc1ccccc1-2)c1ccccn1 | x | x | x | x | -1% | x
C=CCn1cccc(C(=O)Nc2ccc(N(C)C)cc2)c1=O | 118% | 90* | 39* | 101% | -7% | -15%
COCCNC(=O)CSc1nc2ccccc2c(=O)n1CCC(=O)N1CCN(c2ccccc2)CC1 | -15% | -2 | -3 | -19% | x | 1%
COc1ccccc1CNC(=O)C1CC(c2cccc([N+](=O)[O-])c2)=NO1 (configuration not stated) | 42% | 24 | 11 | 20% | -19% | -7%
COC(=O)C1=C(c2ccc(Cl)c(C(F)(F)F)c2)C[C@@H]2CC[C@H]1N2C(=O)NCCOc1ccccc1Cl | 6.6µM* | x | x | 9.3µM* | x | -12%
CC(C)Oc1ccc(/C(O)=C2/C(=O)C(=O)N(Cc3cccnc3)C2c2ccco2)cc1 (configuration not stated) | 97% | 72* | 62* | 9% | 3% | 5%
O=C(CCCc1c[nH]c2ccccc12)NCc1cccs1 | 15% | 15 | -1 | 11% | x | 2%
COc1ccc(-c2nc(CSCC(=O)NCCc3ccc(C)cc3)c(C)o2)cc1OC | x | x | x | x | x | -11%
Cc1ncc(CSCC(=O)Nc2cc(C(F)(F)F)ccc2Cl)c(CO)c1O | -1% | 33 | -1 | x | 0% | -9%
O=C1CC(c2ccc(O)c(O)c2)Oc2c1ccc(O)c2O (configuration not stated) | 2.1µM* | 1 | 5 | u | 1% | 56µM*
COc1ccccc1CNS(=O)(=O)c1cnc(N)nc1 | x | x | x | x | x | 0%
CC(=O)N1CCCC1c1nc2ccccc2n1Cc1cccc(C)c1 (configuration not stated) | x | x | x | x | x | -2%
CN(C)C(Cc1ccc(Cl)cc1)C(=O)c1ccccc1 (configuration not stated) | u | 50* | 24* | 4% | 15% | -5%
O=C(CSc1nnnn1Cc1ccccc1)Nc1ccc2c(c1)OCO2 | x | 33* | 13* | 29% | -6% | 2%
Cc1noc(-c2ccccc2OCC(=O)Nc2ccccc2[N+](=O)[O-])n1 | x | x | x | x | x | 3%
COC(=O)c1c(-c2cccs2)csc1NC(=O)c1cc(OC)c(OC)c(OC)c1 | x | x | x | x | x | 0%
CC(Cl)C(=O)NN=C(c1ccccc1)c1ccccc1 (configuration not stated) | 13% | 41 | 16* | 4% | 5% | x
COc1ccc(-n2c(=O)c3c4c(sc3n(Cc3cc(C)ccc3C)c2=O)CN(C(C)=O)CC4)c(OC)c1 | x | x | x | x | x | -1%
CCC(C)(C(=O)NC1CCCCC1)N(Cc1ccco1)C(=O)Cc1cccs1 (configuration not stated) | x | 4 | 2 | 53% | 25% | -27%
